# A selection: hits, their analogues and other compounds. The true share with any hit is near 6.5%.
# HT1080-NT tox = kills 2HG-producing HT-1080-NT fibrosarcoma cells. Potency, µM (series often up to 46.1 µM), for inactives: at the highest dose activity, negative = less viability, usual class: cytotoxic. 360,000 tested, 1.6% active. HT-1080-NT fibrosarcoma viability, CellTiter-Glo ATP luminescence, 48 h. AID 686970;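 further: NT is the 2HG producing partner of a matched IDH1 knockdown line; potency means the concentration at half of the fitted maximal effect; 0% = DMSO-treated cells and -100% = media-only wells without cells; nearly all actives have a fitted effect of over 55% in size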
#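 Compounds were tested in concentration-response format on HT-1080-NT cells for 48 hours at 37 degrees C. Cell viability came from CellTiter-Glo luminescence; curves were classified by r2, response magnitude and activity.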
# HepG2 viability = counter-screen for TGF-b inhibitors: cytotoxicity in HepG2 cells. 410,000 tested, 0.76% active. Potency, µM (series often up to 46.1 µM), for the others: at the highest dose activity change, negative = cytotoxicity, most hits filed as cytotoxic. HepG2 CAGA-GFP viability, ATP luminescence, 18 h. AID 588856; further: potency means the concentration at half of the fitted maximal effect
#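 HepG2 CAGA-GFP cells (1000/well, DMEM with 1% FBS) received compound, then TGF-beta at 500 pg/mL final, and were incubated 18 hours at 37 degrees C. Viability was read by CellTiter-Glo luminescence. Media-only wells were set as complete cell-killing and DMSO as no toxicity.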
# Giardia killer = Giardia lamblia killing. Giardia lamblia trophozoite viability. activity change, % at 7.66 µM, hits read low. 340,000 tested, 0.15% active. AID 540267; in the data active means activity change below about -80%; inconclusive means between about -30% and that limit;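 further: parasites exposed to compound for two days anaerobically before the ATP read; on the % scale 0 is the no-effect control and ±100 the full control effect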
#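 Giardia lamblia trophozoites (100 cells/well) were incubated with compounds for 48 h at 37 deg C under anaerobic conditions. Viability was read as ATP content by one-step luminescence after 15-30 min at room temperature.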
# HT1080 IDH1KD tx = HT-1080 IDH1 knockdown cell toxicity (counter line) | HT-1080 IDH1 knockdown viability, ATP luminescence, 48 h | Potency, µM (top dose mostly 46.1 µM), for the others: at the top dose activity, negative = toxicity, actives largely listed as cytotoxic | 360,000 tested, 2% active | AID 686971;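 further: potency means the concentration at half of the fitted maximal effect; 0% = DMSO wells and -100% = cell-free medium wells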
#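 Using the IDH1-knockdown HT-1080 line run in the same batch and compound series as the NT line, viability after 48 h at 37 °C was determined by CellTiter-Glo luminescence and expressed as % activity.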
# IL1B secr inh = inhibitors of inflammasome signaling (IL-1 beta secretion); THP-1 LPS/ATP IL-1B secretion, AlphaLISA, 16 h; stronger effect = lower value; activity change, % at 57.5 µM; 360,000 tested, 4.7% active; AID 743279; in the data active means activity change below about -50%; inconclusive means mostly about -30% to -49%; further: on the % scale 0 is the no-effect control and ±100 the full control effect
#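 THP-1 cells pretreated 1 hr with compounds (up to 57.5 uM final), then stimulated with LPS (250 ng/mL final) plus ATP (1.25 mM final); secreted IL-1B measured by AlphaLISA after 16 hr, decreased signal indicating inhibition.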
# TGFb inhibitor = TGF-b pathway inhibition. 410,000 tested, 1.2% active. Potency, µM (doses to about 46.1 µM), inactives show top-dose activity, negative = inhibition, actives largely listed as inhibitors. HepG2 CAGA-GFP TGF-b/SMAD3 reporter, GFP fluorescence, 18 h; TGF-beta stimulated, 500 pg/mL final. AID 588855; further: potency means the concentration at half of the fitted maximal effect; on the % scale 0 is the no-effect control and ±100 the full control effect; nearly all actives have a fitted effect of over 65% in size
#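 Cell-based qHTS in HEPG2 carrying a CAGA-GFP Smad reporter; compounds added before 500 pg/mL final TGF-beta, 18 h incubation at 37 degrees C, GFP fluorescence quantified per cell by imaging cytometry.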
# Active calls of the source: *; ? = inconclusive; · = no result given; [ ] = dose if it differs, or a comment. Unless noted, the call rests on the fitted dose curve; in most records, active means well fitted curve in the direction sought with a large enough effect; inconclusive means small, poorly fitted or top-dose-only effect, or another doubt; inactive means no such curve, though single readings can be large; an effect the other way counts as inactive or inconclusive.
SMILES,HT1080-NT tox,HepG2 viability,Giardia killer,HT1080 IDH1KD tx,IL1B secr inh,TGFb inhibitor
Cc1nonc1OC(C)CNCCNc1ccc([N+](=O)[O-])cc1 (configuration not stated),-6.5%,-0.8%,-9.8,5.5%,·,-2.5%
COc1ccc(NC(=O)CC2C(=O)N(C)C(=S)N2CCc2ccc(F)cc2)cc1 (configuration not stated),?,-11.5%,-4.1,?,-64.1*,?
COCCn1c(CN2CCN(c3cccc(Cl)c3)CC2)nc2c1c(=O)n(C)c(=O)n2C,-3.9%,-37.8%,13.4,-5.1%,47.8,-37.9%
CCC(CO)Oc1cc(NCc2ccc(Cl)cc2)c2ncn(C(C)C)c2c1 (configuration not stated),-21.7%,-23.2%,-0.7,-23.8%,-9.5,?
c1ccc(-c2onc(-c3ccco3)c2-c2ccc3c(c2)OCO3)cc1,-2.7%,-32.9%,-16.7,12.1%,-8.6,?
C=CC[C@@H](CC(=O)N[C@H](CO)Cc1ccccc1)C(=O)N[C@H](COC(=O)[C@@H](CC=C)CC(=O)OC(C)(C)C)Cc1c[nH]c2ccccc12,?,-29.9%,18.2,?,?,?
COc1cc(CN2C(=O)C(Cc3ccccc3)ON=C2c2ncccc2C)cc(OC)c1 (configuration not stated),0.2%,-1.7%,·,1.0%,24.9,1.0%
CCn1c(=O)n(CC)c2cc(N3CCCC3)c(NC(=O)c3ccccc3OC)cc21,?,-22.3%,13.5,?,-52.7*,-2.4%
O=S(=O)(NCCc1csc(-c2ccc(C(F)(F)F)cc2)n1)c1ccc2c(c1)OCCO2,-4.1%,-25.1%,-19.2,-2.5%,23.9,?
COc1ccc(C2=Nn3c(nnc3-c3ccccc3F)SC2)cc1OC1CCCC1,·,-67.4%,?,·,·,12.6µM*
O=C(Nc1nnc(C2CC2)o1)c1ccc(S(=O)(=O)N2CCCCC2)cc1,-15.3%,-41.7%,11.5,-29.4%,-69.1*,?
C[C@]12c3[nH]c4ccc(Cl)cc4c3CCN1C(=O)[C@@H](CC(=O)NCc1ccco1)C[C@@H]2C(=O)N1CCCCC1,-11.0%,-14.1%,4.9,?,-55.0*,?
COc1ccc(OCCN2CCC(C(=O)NC(c3ccsc3)c3ccccc3C)CC2)cc1 (configuration not stated),?,-15.9%,·,?,-66.5*,4.7%
COc1ccc(C=O)cc1COc1ccc2c(c1)OCO2,?,-3.2%,-16.0,23.1µM*,47.4,4.7%
CCOc1cc(C(Nc2cc(C)ccn2)c2ccc3cccnc3c2O)ccc1OC (configuration not stated),·,-49.4%,·,·,·,0.794µM*
CC(=O)Nc1nnc(SCC(=O)Nc2ccc3c(c2)OCCO3)s1,-5.4%,3.2%,6.1,-8.4%,0.0,-3.9%
COc1ccc(C(=O)Nc2ccccc2C(=O)NCc2ccco2)cc1OC,-2.2%,-6.0%,12.1,-4.8%,-2.2,-6.5%
CCCCOC(=O)c1ccc(-c2ccc(/C=N/NC(=S)NCC)o2)cc1,2.82µM*,-49.8%,-16.1,-23.5%,18.1,-27.0%
CC(C)(C)C(=O)N1CCN(c2ccc(NC(=O)c3ccc4c(c3)OCCO4)cc2)CC1,-7.1%,-11.9%,-23.5,-10.9%,-76.9*,7.6%
Oc1c(C(Nc2nccs2)c2ccc(C(F)(F)F)cc2)ccc2cccnc12 (configuration not stated),?,-30.1%,-8.9,?,-102.6*,22.4µM*
COC(=O)COc1ccc2c(c1)O/C(=C\c1cccc([N+](=O)[O-])c1)C2=O,2.1%,5.2%,0.2,-1.0%,-1.0,0.1%
O=C(NCC1COc2ccccc2O1)c1ccccc1 (configuration not stated),-2.1%,-5.6%,16.9,-5.8%,-9.7,-16.5%
Oc1cc(CNCc2ccccc2)c(O)cc1CNCc1ccccc1,-4.8%,-0.7%,-8.8,-26.5%,-11.6,9.6%
COc1cc(CNCc2ccccn2)ccc1OCc1ccc(Cl)cc1,?,-51.7%,-18.5,?,-57.2*,-6.2%
COc1ccc(-c2ccc(=O)n(Cc3cccc(Cl)c3)n2)cc1,-10.2%,-22.7%,-11.8,-14.2%,-51.1*,5.3%
SMILES,HT1080-NT tox,HepG2 viability,Giardia killer,HT1080 IDH1KD tx,IL1B secr inh,TGFb inhibitor
CCOc1ccc(NC(=O)NC(C)c2ccc3c(c2)OCO3)cc1 (configuration not stated),10.8%,3.1%,-22.0,-1.8%,-16.4,0.8%
COc1cccc(Nc2nc(C(N)c3ccccc3)cs2)n1 (configuration not stated),?,-55.3%,·,?,-70.6*,?
Cc1cccc(N(C)S(=O)(=O)c2cccc3nsnc23)c1,-3.8%,5.0%,-5.8,-13.2%,-4.6,5.4%
Cc1ccc(-c2ccc(=O)n(Cc3cc(C)ccc3C)n2)cc1,-13.1%,-28.5%,10.0,?,?,?
CCOC(=O)c1ccc(NC(=O)c2c(NCc3sccc3C)sc3c2CCCCC3)cc1,·,22.6%,·,·,·,96.8%
O=C(Nc1ccc2c(c1)nc1n2CCOC1)C1CCCCC1,9.2%,4.7%,-5.7,6.0%,-18.6,6.7%
Cc1ccccc1NC(=O)CN1C(=O)NC2(CCCCCCC2)C1=O,-7.5%,6.9%,-2.6,-3.6%,3.6,6.4%
O=C(CCNc1ccc(Cc2ccncc2)cc1)c1cccc([N+](=O)[O-])c1,-6.3%,-13.1%,-2.6,?,-108.6*,-8.9%
COc1ccc2[nH]c3nc(SCC(=O)Nc4cccc(NC(C)=O)c4)nnc3c2c1,-9.1%,-25.7%,-4.4,-7.3%,-51.6*,-8.7%
CCOC(=O)/C(=C/C=C1\Sc2ccccc2N1CC)C(C)=O,0.4%,-13.4%,4.6,-4.4%,-69.3*,112.8%
NCc1csc(Nc2cc(Oc3ccccc3)ncn2)n1,-3.1%,-25.4%,·,23.5%,12.1,-24.5%
Cc1cc(C(=O)NCC2COc3ccccc3O2)c2ccccc2n1 (configuration not stated),-0.3%,7.0%,-4.8,0.3%,-69.8*,-16.0%
CCc1ccc(OCC(=O)NNC(=O)C2CCN(c3ncnc4sc(C)c(C)c34)CC2)cc1,-0.1%,-2.3%,2.4,9.1%,2.7,?
COc1cccc(/C=N/NC(=O)CSCC(=O)Nc2ccccc2)c1O,3.98µM*,-17.5%,0.7,2µM*,152.5,8.5%
Oc1ccc(/C=N/Nc2cc(N3CCOCC3)nc(N3CCOCC3)n2)cc1O,-0.7%,-25.0%,6.6,-1.9%,25.2,-12.6%
CCC[C@H]1CN(c2ccc(OC)cc2)C(=O)[C@@H]1CC(=O)NC,15.0%,-1.5%,·,2.6%,17.8,-12.5%
